Holding throughout (test): NCI-60 one-dose screen, 48 h (100 = growth as untreated, 0 = no growth, -100 = all killed)
Common to all, as to conditions: 10 µM unless noted

Assay [1] relates to NCI-H23 lung.
Assay [2] has as its system NCI-H226 lung.
The subject of assay [3] is NCI-H322M lung.
The subject of assay [4] is HOP-62 NSCLC.
Assay [5] deals with NCI-H460 lung.
The test system of assay [6] is HOP-92 NSCLC.
Assay [7] deals with NCI-H522 lung.
The subject of assay [8] is A549/ATCC NSCLC.
The test system of assay [9] is 786-0 renal.
Assay [10] has as its system COLO 205 colon.
Assay [11] concerns DU-145 prostate.
In assay [12] the test system is K-562 leukemia.
For assay [13], the system named is MALME-3M melanoma.
The test system of assay [14] is MDA-MB-231 breast.
Assay [15] relates to RXF 393 renal.
Assay [16] deals with SF-268 CNS.
Assay [17] has as its system SF-295 CNS.
Assay [18] has as its system SF-539 CNS.
The test system of assay [19] is UACC-257 melanoma.
Assay [20] has as its system M14 melanoma.

This is part of a sample that, as a whole, favours compounds with a hit. Of some 83,000 tested, about 20% had one in any assay.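 Cell lines were cultured in 96-well plates, exposed to a single compound concentration, and assessed for percent growth 48 hours later.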 Unmarked numbers belong to inactive results. Activity calls are given as the source filed them. The calls were made as follows: active = growth percent below 10; inactive = the rest.

For the molecule `CCCCN1C(=O)c2cccc3c(-c4ccc5c(c4)ncn5C4CCCCC4)ccc(c23)C1=O`, the growth in assay [1] was 96%; in assay [2], 101%; in assay [3] it was 101%; in [4], 85.2%; in assay [5] it was 110%; in assay [6], 94.6%. For the same molecule, the growth in [7] is 69.6%; in [8], 90.8%; in assay [9], 106%; in [10] it was 94%; in [11] it was 101%; in assay [12] it was 86%. Besides, the growth was 95.4% in assay [13]; 108% in assay [14]; 118% in assay [15]; 106% in assay [16]; 96.7% in [17]; 101% in [18]. Moreover, the growth was 103% in assay [19] and 92.1% in [20].
Turning to `Cc1ccc(-c2cc3c(SCC(=O)Nc4cc(C(F)(F)F)ccc4Cl)nccn3n2)cc1`, the growth in assay [1] was 74.2%; in assay [2], 54%; in [3], 31%; in [4], 43.3%; in assay [5], 14.2%; in assay [6], 28.6%. Further, the growth in [7] is 42.7%; in assay [8], 36%; in [9], 54.7%; in assay [10], 27%; in assay [11], 25.6%; in assay [12], -10.4% (active). Also, the growth is -69.5% (active) in assay [13]; 13.4% in assay [14]; 13.5% in assay [15]; 56.5% in assay [16]; 38.1% in assay [17]; 53.9% in assay [18]. In addition, in [20], the growth is 50.6%.
Consider `CCN1CCN(c2nc(C)cc(N(CCNc3ccnc4cc(Cl)ccc34)Cc3ccc4c(c3)OCO4)n2)CC1`, for which the growth in assay [1] is 67.5%; in assay [2], 75.3%; in assay [3], 36.3%; in assay [4] it was -19.8% (active); in assay [5], 18.1%; in assay [6], -4.69% (active). The growth was -0.151% (active) in [7]; 20.4% in assay [8]; -24.5% (active) in [9]; -75.8% (active) in assay [10]; 40.2% in [11]; -54.9% (active) in assay [12]. For the same molecule, the growth in assay [13] was -82.2% (active); in assay [14], -0.846% (active); in assay [15], -54.6% (active); in [16] it was 30.7%; in assay [17], -62.9% (active); in [18], -90.7% (active). For the same molecule, the growth in [20] is -80.2% (active).
Turning to `[2H]C1([2H])[C@H](C)O[C@H](C)C([2H])([2H])N1c1ccc(NC(=O)c2cccc(-c3ccc(OC(F)(F)F)cc3)c2C)cn1`, the growth in assay [1] is 58.5%; in assay [2], 58.7%; in assay [3] it was 83.4%; in assay [4] it was 77.7%; in [5], 85.1%; in assay [6] it was 8.86% (active). Moreover, the growth in [7] was 44.7%; in assay [8], 68.9%; in assay [9], 74.1%; in assay [10] it was 81.6%; in assay [11], 80.1%; in assay [12], 38.2%. Also, the growth is 68.2% in [13]; 74.9% in assay [14]; 90% in assay [15]; 71.6% in assay [16]; 73.3% in assay [17]; 81.6% in assay [18]. Further, the growth in assay [20] was 77%.
Regarding `COc1cc2c(c(OC)c1)C1c3ccccc3NC(=O)N1CC2` (stereo not given), the growth was 24% in assay [1]; 51.5% in [2]; 34.9% in assay [3]; 51.6% in assay [4]; 11.3% in assay [5]; 28.7% in assay [6]. In addition, the growth in assay [7] is 39.6%; in [8], 22.7%; in assay [9] it was 41.4%; in assay [10], 16.1%; in [11], 13.2%; in assay [12] it was 12.5%. The growth was 28.5% in [13]; 32.2% in assay [14]; 9.03% (active) in assay [15]; 48.2% in assay [16]; 13.2% in assay [17]; -9.57% (active) in assay [18]. The growth in assay [19] was 56.4%; in assay [20], -18.6% (active).
In the case of `C=CC(=O)N(C)[C@H]1C[C@H]2OC(C)(C1OC)n1c3ccccc3c3c4c(c5c6ccccc6n2c5c31)C(=O)NC4` (stereo not given in full), the growth is 4.64% (active) in assay [1]; -60.7% (active) in [2]; 6.29% (active) in assay [3]; -15.4% (active) in [4]; 1.35% (active) in assay [5]; -21.8% (active) in [6]. Besides, the growth in [7] was -54.5% (active); in [8], 9.49% (active); in assay [9], -74.2% (active); in assay [10] it was -75.3% (active); in [11] it was 28.7%; in assay [12], 4.26% (active). The growth in assay [13] is -46.7% (active); in assay [14], 7.42% (active); in assay [15], -90.1% (active); in assay [16] it was 6.45% (active); in assay [17] it was -27% (active); in [18] it was -49.1% (active). Besides, the growth in assay [20] was -1.74% (active).
`CC/C=C\C[C@H]1C/C=C2/C(=O)C=C[C@@H]2C/C=C\CCCC(=O)O1`: the growth in [1] is -12.5% (active); in [2], -54.8% (active); in assay [3], 16.7%; in assay [4] it was 44.2%; in assay [5], -33.7% (active); in assay [6], -36.6% (active). Besides, the growth was -45.1% (active) in assay [7]; -25.2% (active) in assay [8]; -79.9% (active) in assay [9]; -13.1% (active) in assay [10]; -10.9% (active) in [11]; 1.56% (active) in assay [12]. In addition, the growth in [13] was -15.3% (active); in assay [14] it was 1.26% (active); in assay [15], -57.1% (active); in assay [16] it was -0.852% (active); in assay [17], -19.8% (active); in assay [18], 5.18% (active). Besides, the growth in assay [19] is -12.7% (active); in assay [20] it was -17.4% (active).
Regarding `Cc1cc2c(-c3nc4ccccn4c3NC34CC5CC(CC(C5)C3)C4)c(O)c(O)cc2c(O)c1-c1c(C)cc2c(-c3nc4ccccn4c3NC34CC5CC(CC(C5)C3)C4)c(O)c(O)cc2c1O`, the growth is -1.87% (active) in [1]; 12.7% in [2]; 30.2% in assay [3]; 1.34% (active) in assay [4]; 5.53% (active) in [5]; -9.41% (active) in assay [6]. For the same molecule, the growth in assay [7] is -5.03% (active); in assay [8], 2.96% (active); in assay [9], -12% (active); in [10], 6.77% (active); in [11], 19.2%; in [12], 7.38% (active). Moreover, the growth in assay [13] was 7.47% (active); in assay [14] it was 21.9%; in [15], 12.2%; in [16] it was 17%; in [17], 1.49% (active); in [18], -1.69% (active). Besides, in assay [20], the growth is -0.979% (active).
